This is a sample that favours compounds with a hit; in the whole collection about 2.2% have one here.
Mito fusion yeast: qHTS Assay for Small Molecule Inhibitors of Mitochondrial Division or Activators of Mitochondrial Fusion | S. cerevisiae fusion-defective mutant growth rescue, CellTiterGlo 48 h | Potency, µM (series often up to 46.1 µM), actives largely listed as activators | 0.23% of 320,000 active | AID 485298, 2010; also: nearly all actives have a fitted effect of over 45% in size
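S. cerevisiae fusion-defective temperature-sensitive mutants (e.g. fzo1-1, mgm1-5) grown 48 h at 37C in YPEG (ethanol/glycerol non-fermentable) medium with 23 nl compound per well; growth rescue read as CellTiterGlo luminescence.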
ERG Ets-DNA blk: qHTS for Small Molecule Inhibitors of the ERG Ets/DNA interaction; fluorescence polarization, His-ERG Ets domain / labelled DNA; Potency, µM (series often up to 76.9 µM), usual class: inhibitors; 0.028% of 370,000 active; AID 624246, 2012; active = well fitted inhibition curve with a large enough effect in the polarisation, with a control signal flat; inconclusive = small, poorly fitted or top-dose-only effect, or effect the other way, or a change in a side signal; inactive = no such curve, though single readings can be large or run the other way; the % refers to the polarisation;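 also: polarization taken with two DNA probes labelled with fluorescein and Texas red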
Target sequence (P11308 whole entry, looked up, the tested form may be a part): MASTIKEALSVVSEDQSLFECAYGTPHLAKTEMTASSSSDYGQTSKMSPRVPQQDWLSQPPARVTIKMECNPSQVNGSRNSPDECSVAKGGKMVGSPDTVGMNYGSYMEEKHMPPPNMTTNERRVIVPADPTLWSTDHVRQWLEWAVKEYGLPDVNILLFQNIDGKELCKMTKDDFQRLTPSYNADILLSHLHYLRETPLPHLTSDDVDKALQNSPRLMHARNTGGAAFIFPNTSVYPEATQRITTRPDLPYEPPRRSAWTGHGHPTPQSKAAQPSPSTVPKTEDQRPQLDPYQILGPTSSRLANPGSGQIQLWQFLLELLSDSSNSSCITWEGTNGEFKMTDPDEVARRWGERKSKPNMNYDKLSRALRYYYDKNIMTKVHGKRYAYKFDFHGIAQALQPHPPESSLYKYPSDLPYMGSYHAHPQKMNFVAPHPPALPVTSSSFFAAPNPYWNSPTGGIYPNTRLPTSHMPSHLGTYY
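His-tagged ERG Ets domain (1 uM in the protein solution; 300mM KCl, 50mM Tris-HCl, 1mM EDTA, 1mM DTT, pH 7.5) received compound, then a probe mix of 5 nM fluorescein-DNA and 100nM Texas-615-DNA. Fluorescence polarization was read for both dyes.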
Abeta rescue: qHTS for compounds that reverse cellular toxicity of Amyloid beta (A-beta) peptide in yeast: Primary Screen | yeast expressing A-beta42, growth rescue, OD600, 48 h; response scale: 0% DMSO, 100% iron-clioquinol control | Potency, µM (titrated, usually from 46.1 µM), most hits filed as activators | 0.063% of 410,000 active; also: nearly all actives have a fitted effect of over 55% in size
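Yeast A-beta toxicity model in growth medium with pinned compounds, 48 h at 30 C; growth read as absorbance at 600 nm. Normalized to FeCl3/clioquinol equimolar mix (positive) and DMSO (negative).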
TDP43 rescue: qHTS of TDP-43 Inhibitors | TDP-43 expressing yeast growth rescue, BacTiter-Glo, 24 h | Potency, µM (series often up to 46.1 µM), most hits filed as activators | 1.8% of 410,000 active | AID 652104, 2013; also: nearly all actives have a fitted effect of over 50% in size
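Yeast cells expressing TDP-43 under galactose induction are exposed to compounds for 24 hr at 30 deg C. BacTiter-Glo luminescence measures growth, so protective compounds score as activators.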
FUS suppressor: qHTS for Suppressors of FUS Proteinopathy: Primary screen using FUS-linked yeast assay. 0.24% of 390,000 active. S. cerevisiae FUS-expressing, growth rescue, OD600, 24 h. Potency, µM (doses to about 76.6 µM), hits mostly activators; also: nearly all actives have a fitted effect of over 55% in size
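Cultures pregrown in 2.5% raffinose medium are shifted to minimal medium containing 2% galactose to express toxic FUS. Compounds are tested at several concentrations. After 24hr at 30C, growth is quantified at 600 nm absorbance.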
aSyn yeast inh: qHTS of alpha-syn Inhibitors; Potency, µM (titrated, usually from 46.1 µM), actives largely listed as activators; Yeast expressing alpha-synuclein, growth rescue, BacTiter-Glo, 24 h; AID 652106, 2013; 0.14% of 370,000 active; also: nearly all actives have a fitted effect of over 65% in size
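Readout is rescue of growth in alpha-synuclein-expressing yeast, so inhibitors of toxicity appear as activators. Growth after 24 hr at 30 deg C in galactose medium is quantified by luminescence.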
Of the large screens only hits and unclear results are named; the others gave an inactive call. Unless noted, calls follow the shape of the dose curve; as a rule, active = well fitted curve in the direction sought with a large enough effect; inconclusive = small, poorly fitted or top-dose-only effect, or another doubt; inactive = no such curve, though single readings can be large; an effect the other way counts as inactive or inconclusive.

CCOc1ccc(C2=CC(c3cc(Br)ccc3F)n3ncnc3N2)cc1Cl (centres undefined)	TDP43 rescue 35µM (no result: Mito fusion yeast, aSyn yeast inh)
CCn1cc(C(=O)NCc2ccco2)c(=O)c2cc(S(=O)(=O)N3CCc4ccccc4C3)ccc21	FUS suppressor 6.31µM
O=C(c1cc(-c2ccccc2)on1)N1CCCc2ccccc21	none
Cc1ccc(NC(=O)Cc2sc(C)nc2-c2ccc(C)cc2)cc1	none (no result: FUS suppressor)
CCOC(=O)[C@]12CCCC=C1N(CCc1ccc(OC)c(OC)c1)C(=O)[C@H](CC(=O)NCCCCc1ccccc1)C2	FUS suppressor inconclusive (no result: Mito fusion yeast, ERG Ets-DNA blk)
CC(=O)c1ccc(N2CCN(C(=O)/C=C/c3ccc4ccccc4n3)CC2)cc1	TDP43 rescue inconclusive, aSyn yeast inh 10µM
COc1ccccc1C(=O)Nc1ccc(Br)cc1C	TDP43 rescue 18µM
CCOc1ccccc1NC(=S)NC(=O)c1ccco1	Abeta rescue inconclusive, TDP43 rescue 14.1µM
Cc1ccc(C(=O)Nc2nnc(-c3ccco3)o2)cc1	none
CC(=O)C1=C(O)C(=O)N(CC(=O)O)C1c1ccccc1Cl (centres undefined)	none
O=c1cc(CNc2ccc(Br)cc2)nc2sccn12	TDP43 rescue 20µM, aSyn yeast inh inconclusive (no result: FUS suppressor)
COc1ccc(-c2cc(C3CC3)nc3sc(C#N)c(N)c23)cc1	Mito fusion yeast 13µM
CCS(=O)(=O)NCc1ccc2c(c1)cc(C)n2C	none
COc1ccc(C(=O)N[C@H]2CC[C@@]34CCCN3C(=O)CCC[C@H]4[C@H]2C)cc1	none (no result: Mito fusion yeast, ERG Ets-DNA blk, Abeta rescue, TDP43 rescue, aSyn yeast inh)
N#CC1=C(N)N(c2ccccc2)C(=O)C1	none
Cn1nnnc1SCCCNCc1cccc(OCc2ccc(F)cc2)c1	TDP43 rescue inconclusive (no result: Mito fusion yeast, aSyn yeast inh)
O=c1c2sc(-c3ccccc3)cc2nc2n1CCC2	TDP43 rescue 13µM, aSyn yeast inh inconclusive
N#CC1=C(N)N(c2ccccc2Sc2ccccc2)C(=O)C1	FUS suppressor 28µM
Fc1ccc(NCc2cccn2-c2nnc(N3CCOCC3)s2)cc1	none (no result: Mito fusion yeast)
OC(c1ccc(Cl)cc1)c1ncc(-c2ccc(Oc3ccccc3)cc2)[nH]1 (centres undefined)	TDP43 rescue 20µM, FUS suppressor inconclusive (no result: Mito fusion yeast, ERG Ets-DNA blk)
OC(c1ccccc1)c1ncc(-c2ccc(Oc3ccccc3)cc2)[nH]1 (centres undefined)	none (no result: Mito fusion yeast, ERG Ets-DNA blk)
CCCC(=O)NC1=C(Cl)C(=O)c2ccccc2C1=O	none (no result: Mito fusion yeast, FUS suppressor)
N/C(=N\OC(=O)c1ccc([N+](=O)[O-])cc1)c1cccnc1	none
COc1ccc(-n2ncc3c(NCC(C)C)ncnc32)cc1	TDP43 rescue 11µM
CC(=O)Nc1cc(C(F)(F)F)ccc1Oc1cccc(Br)c1	TDP43 rescue 11.2µM
CCN(C(=O)CN1C(=O)COc2ccc(S(=O)(=O)N3CCOCC3)cc21)c1cccc(C)c1	none (no result: Mito fusion yeast, aSyn yeast inh)
CC1=C(C(=O)N(C)C)CC(CC(=O)NCc2cccc3ccccc23)C(=O)N1Cc1ccc(C(C)(C)C)cc1 (centres undefined)	FUS suppressor inconclusive (no result: Mito fusion yeast, ERG Ets-DNA blk)
Fc1ccc(C2=CC(c3ccc(Br)o3)n3ncnc3N2)cc1 (centres undefined)	TDP43 rescue 18µM (no result: FUS suppressor)
Cc1onc(-c2c(Cl)cccc2Cl)c1C(O)c1ccc(F)cc1 (centres undefined)	TDP43 rescue inconclusive, aSyn yeast inh inconclusive
COC(=O)NC(=S)Nc1ccc(Oc2ccc(Cl)cc2Cl)c(Cl)c1	TDP43 rescue 17.8µM
COc1ccc(Cl)cc1NC(=O)CN(C)C(=O)CSc1ccc2c(c1)OCCO2	TDP43 rescue 20µM
COCCN=c1scc(-c2ccco2)n1/N=C/c1ccc(O)c(O)c1O	TDP43 rescue inconclusive
O=C(CCC1N=C2c3ccccc3N=C(SCc3ccccc3Cl)N2C1=O)N1CCN(c2ccccc2)CC1 (centres undefined)	TDP43 rescue inconclusive (no result: Mito fusion yeast, aSyn yeast inh)
COC(=O)c1ccc(OC(=O)c2cccnc2)cc1	none
Fc1cccc(NCc2cccn2-c2nnc(N3CCOCC3)s2)c1	aSyn yeast inh 22µM (no result: Mito fusion yeast)

High-throughput results (PubChem BioAssay)
